{
  "source": "PubChem BioAssay (NCATS)",
  "note": "“And” between values parts separate entries of the source, which are not always exact repeats. Equal entries are not always repeated. Unmarked numbers belong to inactive results. The source made the active and inactive calls. Calls follow the shape of the dose curve; as a rule, active = well fitted activation curve with a large enough effect; inconclusive = small, poorly fitted or top-dose-only effect; inactive = flat fitted curve, though single readings scatter. Potency is read from the fitted curve at half-maximal effect.",
  "data": [
    {"assay": "Cellular Toxicity (caspase-3) SK-N-SH (AID 661);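 as to caspase-3 activation: 0% = DMSO basal and 100% = 10 µM staurosporine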", "details": "SK-N-SH caspase-3 activation, qHTS; caspase-3 activation: at 91.7 µM (top of the series), DMSO as zero, staurosporine as full", "from_the_text": "NIH Chemical Genomics Center [NCGC]\nNIH Molecular Libraries Screening Centers Network [MLSCN]\nNational Institutes of Environmental Health Sciences [NIEHS]\nNational Toxicology Program [NTP]\nWe have developed a 1536-well cell-based assay for quantitative high throughput screening (qHTS) against a number of cell lines to determine in vitro caspase 3/7 activity of small molecules. This particular assay uses the SK-N-SH cell line which is derived from human neuroblastoma.\nNCGC Assay Protocol Summary:\nThe Caspase-Glo 3/7 assay (Promega) is a homogeneous method to measure caspase-3 and caspase-7 activities in cultured cells. The quantitation of caspase 3/7 activity is based on the cleavage of a peptide-aminoluciferin substrate. After caspase cleaves the substrate the free aminoluciferin is liberated and serves as the substrate of luciferase, which generates the light. The luminescent signal is proportional to amount of caspase 3/7 activity present.\nUsing the Caspase-Glo 3/7 assay, the amount of caspase 3/7 activity was measured in the SK-N-SH cell line with complete culture medium following compound treatment for 16 hours. The assay was performed in opaque white 1536-well plates. In the screen, tamoxifen and staurosporine were used as positive controls. Library compounds were measured for their ability to cause the activation of caspase 3/7 in the cell line, as reflected by an increase in luminescence signal, in a concentration-dependent manner. Data were normalized to the controls for basal activity (DMSO only) and 100% stimulation (10 uM staurosporine). AC50 values were determined from concentration-response data modeled with the standard Hill equation.\nqHTS protocol for caspase 3/7 assay in SK-N-SH cells\n[Step] [Parameter] [Value] [Description]\n1. Reagent; 5 uL; 1500 SK-N-SH cells/well\n2. Time; 5 hr; 37 °C incubation\n4. Controls; 23 nL; Tamoxifen 0.23 uM to 100 uM & staurosporine 1.4 pM to 100 uM\n5. Time; 16 hr; 37 °C incubation\n6. Reagent; 5 uL; Caspase-Glo 3/7 reagent\n7. Time; 1 hr; Room Temperature\n8. Detection; Luminescence; Viewlux plate reader\nKeywords: caspase 3/7, apoptosis, SK-N-SH cell line, luminescence, NTPHTS, NTPHTS_NCGC, NIEHS, EPA, DSSTox, MLSMR, MLSCN, NIH Roadmap, qHTS, NCGC", "values": [
      {"smiles": "CO[C@H]1/C=C/O[C@@]2(C)Oc3c(C)c(O)c4c(O)c(c5c(c4c3C2=O)NC2(CCN(CC(C)C)CC2)N=5)=NC(=O)/C(C)=C\\C=C\\[C@H](C)[C@H](O)[C@@H](C)[C@@H](O)[C@@H](C)[C@H](OC(C)=O)[C@@H]1C", "caspase-3 activation": "5.74%"},
      {"smiles": "C/C=C1\\C(=O)C[C@H]2[C@@H]3CCC4=CC(=O)CC[C@]4(C)[C@H]3CC[C@]12C", "caspase-3 activation": "1.31%"},
      {"smiles": "Oc1ccc2cc(SSc3ccc4cc(O)ccc4c3)ccc2c1", "caspase-3 activation": "10.2%"},
      {"smiles": "Cc1cc(Nc2ccc(O)cc2)ccc1N", "caspase-3 activation": "12.7%"},
      {"smiles": "O=C(/C=C/c1ccc(O)c(O)c1)OC1C[C@](O)(C(=O)O)C[C@@H](O)[C@H]1O", "note": "(some centres undefined)", "caspase-3 activation": "0.0888% and -0.0196%"},
      {"smiles": "O=C(OCC(COC(=O)c1ccccc1)(COC(=O)c1ccccc1)COC(=O)c1ccccc1)c1ccccc1", "caspase-3 activation": "-0.121%"},
      {"smiles": "Nc1ccc2cc3ccccc3cc2c1", "caspase-3 activation": "-1.26%"},
      {"smiles": "CCC(C)Nc1ccc(NC(C)CC)cc1", "note": "(centres undefined)", "caspase-3 activation": "-5.96%"},
      {"smiles": "Cc1ccc(S(=O)(=O)Oc2ccc(N=Nc3ccc(-c4ccc(N=Nc5c(O)ccc6cc(S(=O)(=O)O)cc(S(=O)(=O)O)c56)c(C)c4)cc3C)cc2)cc1", "caspase-3 activation": "-0.915%"},
      {"smiles": "c1ccc2c(c1)-c1cccc3c1c-2cc1ccccc13", "caspase-3 activation": "2.25%"},
      {"smiles": "O=C1OC2(c3cc(Br)c(O)c(Br)c3Oc3c2cc(Br)c(O)c3Br)c2c(Cl)c(Cl)c(Cl)c(Cl)c21", "caspase-3 activation": "0.172%"},
      {"smiles": "CC(=O)Nc1ccc(C(=O)CCl)cc1", "caspase-3 activation": "-5.98%"},
      {"smiles": "O=Cc1ccc(Cl)c(Cl)c1", "caspase-3 activation": "1.15%"},
      {"smiles": "C=CC(=O)OCC(CO)(COC(=O)C=C)COC(=O)C=C", "caspase-3 activation": "-3.53% (active)"},
      {"smiles": "CCCCCC/C(C=O)=C\\c1ccccc1", "caspase-3 activation": "-0.582%"},
      {"smiles": "O=[N+]([O-])c1cc([N+](=O)[O-])c2ccc(S(=O)(=O)O)cc2c1O", "caspase-3 activation": "-1.51%"},
      {"smiles": "CNc1ccc(O)cc1", "caspase-3 activation": "-7.58%"},
      {"smiles": "Cc1cccc(O)c1C", "caspase-3 activation": "-0.783%"},
      {"smiles": "CN1[C@H]2CC(OC(=O)[C@H](CO)c3ccccc3)C[C@H]1[C@H]1O[C@H]12", "note": "(some centres undefined)", "caspase-3 activation": "-1.73% and -0.623%"},
      {"smiles": "CN(C)c1ccc(C2(c3ccc(N(C)C)cc3)OC(=O)c3cc(N(C)C)ccc32)cc1", "caspase-3 activation": "-0.0609%"},
      {"smiles": "C=C(C)c1ccccc1", "caspase-3 activation": "0.438%"},
      {"smiles": "c1ccc2c(c1)ccc1cc3c(ccc4ccccc43)cc12", "caspase-3 activation": "-0.556%"},
      {"smiles": "c1cc(OCC2CO2)cc(OCC2CO2)c1", "note": "(centres undefined)", "Potency": "12.6 µM (active)"},
      {"smiles": "O=C=Nc1ccc(Cc2ccc(N=C=O)cc2)cc1", "caspase-3 activation": "0.0206%"}
    ]}
  ]
}
